GPT2 inh – GPT2 alanine aminotransferase inhibition. Q8TD30. Recombinant GPT2, coupled pyruvate oxidase/HRP Amplex Red fluorescence. Potency, µM (top dose mostly 57.7 µM), without a hit: top-dose activity change, negative = inhibition, hits mostly inhibitors. 100,000 tested, 0.25% active. AID 1671188; active means well fitted inhibition curve with a large enough effect; inconclusive means small, poorly fitted or top-dose-only effect; further: on the % scale 0 is the no-effect control and ±100 the full control effect; nearly all actives have a fitted effect of over 60% in size
Target sequence (Q8TD30 whole entry, looked up): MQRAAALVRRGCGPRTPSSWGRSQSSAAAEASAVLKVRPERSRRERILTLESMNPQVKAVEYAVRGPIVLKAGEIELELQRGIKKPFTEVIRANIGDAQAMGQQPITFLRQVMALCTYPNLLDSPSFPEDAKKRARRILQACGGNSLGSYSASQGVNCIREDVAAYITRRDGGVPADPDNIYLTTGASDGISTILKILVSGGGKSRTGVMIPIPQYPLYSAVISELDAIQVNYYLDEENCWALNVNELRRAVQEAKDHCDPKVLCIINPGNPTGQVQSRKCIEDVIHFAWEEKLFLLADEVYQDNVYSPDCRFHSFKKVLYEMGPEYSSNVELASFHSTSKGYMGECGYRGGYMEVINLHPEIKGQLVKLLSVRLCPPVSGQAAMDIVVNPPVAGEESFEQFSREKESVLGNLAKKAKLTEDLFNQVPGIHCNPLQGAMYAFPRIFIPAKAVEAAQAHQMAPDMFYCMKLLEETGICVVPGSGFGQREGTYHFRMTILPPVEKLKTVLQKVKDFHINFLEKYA
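GPT2 10ng/uL, a-KG 250uM, L-Ala 2mM, HEPES pH7.5 + 0.0001% Tween; 30 min RT. Then Amplex mix (PO/HRP/ThPP), 30 min RT dark, fluorescence. AOA 50uM used as positive control.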
hNpr1 antagonist – human Npr1 receptor antagonism | HEK293 hNpr1 GloSensor cGMP, ANP-stimulated luminescence | 76,000 tested, 1.6% active | AID 1347048 | Potency, µM (doses to about 46.3 µM), without a hit: at the highest dose activity change, negative = inhibition, most hits filed as inhibitors; further: on the % scale 0 is the no-effect control and ±100 the full control effect; nearly all actives have a fitted effect of over 60% in size
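Compound pre-incubated 30 min at room temperature on GloSensor-loaded HEK293 cells stably carrying hNpr1 and the pGS-40F cGMP biosensor. Stimulation uses hNppA at 0.1 nM final; luminescence is taken at baseline and 20 min post-agonist.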
Npr1 antag conf – hNpr1 antagonism, confirmation assay. shares compounds with hNpr1 antagonist. HEK293 hNpr1 cGMP GloSensor luminescence, ANP-stimulated. Potency, µM (titrated, usually from 57.6 µM), for inactives: top-dose activity change, negative = inhibition, most hits filed as inhibitors. 1,400 tested, 76% active. AID 1347044; further: nearly all actives have a fitted effect of over 70% in size
Npr2 selectivity – hNpr2 antagonism, selectivity versus Npr1; shares compounds with hNpr1 antagonist; 1,400 tested, 67% active; Potency, µM (top dose mostly 57.6 µM), for the others: top-dose activity change, negative = inhibition, usual class: inhibitors; HEK293 hNpr2 GloSensor cGMP luminescence, CNP-stimulated; further: nearly all actives have a fitted effect of over 70% in size
FLuc counter – FLuc enzyme inhibition, Npr1 counter-screen. shares compounds with hNpr1 antagonist. AID 1347047. 1,400 tested, 0.7% active. purified FLuc enzyme, luminescence, Km substrate. Potency, µM (series often up to 57.6 µM), without a hit: top-dose activity change, negative = inhibition, most hits filed as inhibitors; active means well fitted inhibition curve with a large enough effect; inconclusive means small, poorly fitted or top-dose-only effect; further: 0% is about no effect
GloSensor cGMP – control cell line activity, Npr1 antagonist counter-screen | shares compounds with hNpr1 antagonist | HEK293 GloSensor cGMP, SNP-stimulated, luminescence | Potency, µM (top dose mostly 57.6 µM), for inactives: at the highest dose activity change, negative = inhibition, actives largely listed as inhibitors | 1,400 tested, 69% active; further: on the % scale 0 is the no-effect control and ±100 the full control effect; nearly all actives have a fitted effect of over 70% in size
Active calls of the source: *; i = inactive; u = inconclusive; x = not tested or not shown; [ ] = dose if it differs, or a comment. The sample as a whole holds a higher share of hits than the screen did. Unless noted, the call rests on the fitted dose curve. Potency means the concentration at half of the fitted maximal effect.

SMILES | GPT2 inh | hNpr1 antagonist | Npr1 antag conf | Npr2 selectivity | FLuc counter | GloSensor cGMP
O=C(Nc1ccc(=O)n2c1[C@@H]1C[C@@H](CN(C(=O)c3ccc(F)cc3)C1)C2)c1ccc2c(c1)OCO2 | -4% | -8% | x | x | x | x
O=C(NC1CCN(c2cc(C(F)(F)F)ncn2)CC1)c1ccccc1F | i | u | x | x | x | x
O[C@@H]1CC(CNCc2ccc(F)cc2)(COc2cccnc2)C[C@@H]1O (stereo partly drawn) | u | 0%[70.6 µM] | x | x | x | x
CC1=C[C@@H](CNc2ccccn2)[C@H](C(C)C)C[C@H]1Cc1nnc(-c2cncn2C)o1 | 3%[88.5 µM] | -14%[70.6 µM] | x | x | x | x
O=C(NCc1cccc(F)c1)c1nc2c(o1)CCN(Cc1cc(F)ccc1F)CC2 | 3%[88.5 µM] | u | 40µM* | u | 0%[86.2 µM] | 40µM*
O=C(Nc1ccc(Oc2ccccc2)cc1)N[C@H]1CO[C@H]2[C@@H]1OC[C@H]2OC(=O)Nc1cccc(C(F)(F)F)c1 | -9% | -15% | x | x | x | x
O=C1c2cc(N3CCOCC3)nc(-c3ccc(F)cc3)c2CN1Cc1ccccc1 | -1%[88.5 µM] | -22%[70.6 µM] | x | x | x | x
Cc1cc(C)n(CC(=O)N[C@@H]2CN(Cc3ccccc3)C[C@H]2CN(C)C)c(=O)n1 | i | 11µM* | -16% | -12% | 0% | 14%
COc1ccc(S(=O)(=O)N2CCc3c(C(=O)Nc4cccc(C)c4)cccc32)cc1 | 4% | u | u | u | -11% | u
CN1C(=O)c2cccn2CC1CNC(=O)c1ccccc1 (stereo not drawn) | i | -11% | x | x | x | x
Cc1ccc(CCNC(=O)C2CCN(c3cc(C(F)(F)F)ncn3)CC2)cc1 | i | u | x | x | x | x
CC(=O)Nc1ccc(C(=O)N2CCC3(CC2)N=C(c2ccccc2)NO3)cc1 | 4% | 0% | x | x | x | x
COc1ccc(NC(=O)N2Cc3[nH]cnc3C[C@H]2c2nc(-c3ccc(C)cc3)no2)cc1 | -5%[88.5 µM] | u | x | x | x | x
O=C(c1ccno1)N1C[C@@H](F)[C@@H](OCc2nc3ccc(F)cc3[nH]2)C1 | 2%[88.5 µM] | 2%[70.6 µM] | x | x | x | x
Cc1ccccc1-c1onc(C)c1C(=O)NCCOC(C)C | i | 0% | x | x | x | x
COc1ccc(CN2CCN3C(=O)N(Cc4ccc(C)cc4)C[C@H]3C2)cc1 | -36%[88.5 µM] | u | x | x | x | x
CC1(COc2ccccc2)COc2ccc(C(=O)Nc3ccccc3)cc2N1 (stereo not drawn) | -13%[88.5 µM] | -6%[70.6 µM] | x | x | x | x
COCc1cc(C[C@@H]2C[C@H](NCc3ccccc3O)C2(C)C)no1 | i | 5%[70.6 µM] | x | x | x | x
CCn1cc(CN(C)S(=O)(=O)c2ccc(C(=O)NC3CC3)cc2)cn1 | -27% | 0% | x | x | x | x
C[S+](=O)([O-])CCn1ncc2cc(OCc3cccc(-c4cncnc4)c3)ccc21 | -8%[88.5 µM] | -19%[70.6 µM] | x | x | x | x
O=C(Cc1cccc(F)c1)N1CCC(Cc2nc(-c3cnccn3)no2)CC1 | 1% | 6% | x | x | x | x
Cc1ccc(NC(=O)C2CCN(c3cc(C(F)(F)F)ncn3)CC2)cc1F | i | 5µM* | 6.9µM* | 11µM* | 5% | 6.1µM*
COc1ccc(C(=O)NC2CCN(c3cc(-c4ccc(F)cc4)[nH]n3)CC2)c(C)c1 | i | 0% | u | u | 2% | -20%
CC(C)c1cccc(NC(=O)C2CCN(C(=O)c3ncn4c3COC(c3ccc(F)cc3)C4)CC2)c1 (stereo not drawn) | -7% | 11µM* | u | u | -3% | u
COc1cccc(-c2noc(COC(=O)C3=CN(Cc4ccccc4)S(=O)(=O)N=C3C)n2)c1 | i | -24% | x | x | x | x
SMILES | GPT2 inh | hNpr1 antagonist | Npr1 antag conf | Npr2 selectivity | FLuc counter | GloSensor cGMP
O=C1NCc2ccccc2CC12CCCN(CC1CC=CCC1)C2 (stereo not drawn) | -6% | x | -21% | -14% | 1% | 6%
Cc1ccc(CN2CCc3nc(C(=O)Nc4ccc(Cl)cc4)oc3CC2)cc1 | 3%[88.5 µM] | 14µM* | 11µM* | 9.9µM* | 0%[86.2 µM] | 14µM*
Cc1nccc(N2CCC(Oc3cnc4c(ccn4CCN[S+](C)(=O)[O-])c3)CC2)n1 | 3%[88.5 µM] | 28µM* | 31µM* | 35µM* | -2%[86.2 µM] | 25µM*
O=C1CCC2(C(=O)NCc3ccc(F)cc3)CCCC=C2N1C1CCCC1 (stereo not drawn) | 4% | x | x | x | x | x
N#Cc1ccc(CN2CCC3(CC2)CC(c2cccnc2)=NO3)cc1 | i | 22µM* | 20µM* | 22µM* | 1%[86.2 µM] | 18µM*
Fc1ccc(-c2cnc3n2C[C@H](CNCc2ccccc2Cl)OC3)cc1 | i | 25µM* | 40µM* | 40µM* | -19%[86.2 µM] | 40µM*
Cc1c(C(=O)O)sc2ncnc(N3CCNC(C(=O)O)C3)c12 (stereo not drawn) | -23% | 1% | x | x | x | x
COc1cccc(C(=O)N2CCCN(c3cc(-c4ccc(Cl)cc4)[nH]n3)CC2)c1 | i | u | x | x | x | x
CNC(=O)CCn1ncc2cc(OCc3ccccc3-c3cccc(O)c3)ccc21 | i | 11µM* | 20µM* | 18µM* | u | 13µM*
CCc1ccc(CNC(=O)c2cc3n(n2)CC(c2ccc4c(c2)OCO4)OC3)cc1 (stereo not drawn) | u | -28% | u | -20% | -7% | u
COc1ccc(S(=O)(=O)N[C@H]2C[C@@H](c3nc(-c4ccc(OC(F)(F)F)cc4)no3)N(C)C2)cc1 | u | 11µM* | 22µM* | 22µM* | -13% | 17µM*
O=C(CCn1ccn2nc3c(c2c1=O)CCCC3)NC1CCCC1 | 0% | 3% | x | x | x | x
O=C(NC1CCN(c2cc(-c3ccccc3)[nH]n2)CC1)c1cc(Cl)ccc1F | i | -21% | -22% | -23% | 2% | -19%
Cc1ccccc1S(=O)(=O)N1CCCC(CCC(=O)Nc2cccc(Cl)c2)C1 (stereo not drawn) | -22% | 11µM* | 24µM* | 27µM* | 2% | 27µM*
COCC(=O)NC1CCC12CCN(Cc1cccnc1)CC2 (stereo not drawn) | 4% | x | x | x | x | x
COc1ccccc1C(=O)Nc1ccc2c(c1)CN(Cc1ccc(F)cc1)C(=O)C(C)O2 (stereo not drawn) | i | -23% | x | x | x | x
O=C(CCC1CCCN(S(=O)(=O)c2ccccc2F)C1)NCCN1CCCC1 (stereo not drawn) | i | 6% | x | x | x | x
Cc1ccc(OCC(=O)N2CCCC(c3nn(C)c(=O)n3C(C)C)C2)cc1 (stereo not drawn) | -11% | 14µM* | 24µM* | u | 2% | 24µM*
Clc1ccc2nc(N3CCC(NCCc4cccnc4)CC3)sc2c1 | -3% | 13µM* | 24µM* | 24µM* | -28% | 22µM*
N#Cc1ccc(CN2CCC3(CC2)CC(=O)c2ccccc2O3)cc1 | -14%[88.5 µM] | 28µM* | 31µM* | 35µM* | 2%[86.2 µM] | 25µM*
CCOc1ccc(C(=O)N2CCC(n3cc(-c4nc(-c5ccccc5)no4)nn3)CC2)cc1 | i | -25% | x | x | x | x
COc1cc(C(=O)NC2CCN(C)CC2)ccc1Nc1ncc2c(n1)N(C1CCCC1)CCC(=O)N2C(C)C | i | x | x | x | x | x
CC(C)NC(=O)C[C@@H]1C[C@H]2O[C@H](CNC(=O)NCc3ccccc3)[C@@H](O)[C@H]2O1 | -5%[88.5 µM] | 1%[70.6 µM] | x | x | x | x
Cn1nccc1C(=O)N1CCC(N2CC3(CCCCC3)C2c2ccncc2)CC1 (stereo not drawn) | -4% | x | x | x | x | x
CC1CCC2(CC1)NC(=O)N(CC(=O)Nc1ccc(Cl)cc1)C2=O (stereo not drawn) | i | 1% | x | x | x | x

Screening data from PubChem BioAssay.
